Laboratory results as given in PubChem BioAssay (Tox21).
Values joined by “and” are separate entries in the source; they are usually repeats but may differ in a detail not shown here. Identical values can stand only once. Results filed as inconclusive are left out. Where a call stands in place of a potency, no number is given. Unmarked numbers belong to inactive results. Active and inactive are the calls of the source. Calls come from the whole dose curve; as a rule, active = well fitted cell-killing curve with a large enough effect in the repeat runs; inconclusive = weak or mixed curves, or effect the other way; inactive = flat fitted curve, though single readings scatter.

Legend:
[1] = cAMP Responsive Elements (CRE) small molecule antagonists, cell-based qHTS assay: qHTS cell viability counter screen (AID 2060913); note: nearly all actives have a fitted effect of over 40% in size
Summary of the method: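 CRE-bla HEK293T cells (2,000/well, 18 h) given compound plus NKH477 0.25 uM final for 3 h at 37C; viability counter-screen by CellTiter-Glo luminescence in same wells after 30 min.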

[2] = cAMP Responsive Elements (CRE) small molecule agonists, cell-based qHTS assay: qHTS cell viability counter screen (AID 2060914);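 note: viability read after 3 h of compound exposure; nearly all actives have a fitted effect of over 50% in size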
Summary of the method: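 Cells are seeded and incubated 18 h, treated with compounds in DMSO for 3 h, read for the bla reporter, then given CellTiter-Glo; luminescence is measured after 30 min at room temperature.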
Potency is the fitted concentration of half-maximal effect.

Row | SMILES | Potency [1] | Potency [2] | viability change, negative = cytotoxic [1] | activity change, negative = cytotoxicity [2]
1 | Cc1cc2c(s1)Nc1ccccc1N=C2N1CCN(C)CC1 | inactive | inactive |  | 
2 | CN1CCN(c2ccccc2/C=C2\SCCN(c3ccc(Cl)c(Cl)c3)C2=O)CC1 | inactive | inactive |  | 
3 | CCCC(=O)Nc1ccc(O)c(C(C)=O)c1 | inactive | inactive |  | 
4 | CNC(=S)NC | inactive | inactive |  | 
5 | CCOC(=O)N1CCC(Nc2ccc(Cl)cc2N)CC1 | inactive | inactive |  | 
6 | CC(C)c1ccccc1 | inactive | inactive |  | 
7 | CC(=O)CCCCn1c(=O)c2c(ncn2C)n(C)c1=O | inactive | inactive |  | 
8 | O=C(c1ccccc1)c1ccc(O)cc1O | inactive | inactive |  | 
9 | CCOc1ccc2nc(S(N)(=O)=O)sc2c1 | inactive | inactive |  | 
10 | CC(C)(C)C(=O)/C=C/c1ccc(Cl)cc1 | inactive | inactive |  | 
11 | CC(CO)c1ccccc1 (stereo unspecified) | inactive | inactive |  | 
12 | Nc1nc2c(ncn2COCCO)c(=O)[nH]1 | inactive | inactive |  | 
13 | c1ccc2c(c1)Cc1ccccc1-2 | inactive | inactive |  | 
14 | CCc1nccnc1CC |  |  | 0.102% [at 18.9 µM] | 11.2% [at 18.9 µM]
15 | COC(=O)c1ccc(O)cc1 | inactive | inactive |  | 
16 | Cc1cc(O)c2c(c1)C(=O)c1cccc(O)c1C2=O | inactive | inactive |  | 
17 | O=[N+]([O-])c1ccc2nc[nH]c2c1 | inactive | inactive |  | 
18 | C=C1C[C@@]23CC[C@H]4[C@@](C)(CCC[C@@]4(C)C(=O)O[C@@H]4O[C@H](CO)[C@@H](O)[C@H](O)[C@H]4O)[C@@H]2CC[C@]1(O[C@@H]1O[C@H](CO)[C@@H](O)[C@H](O[C@@H]2O[C@H](CO)[C@@H](O)[C@H](O)[C@H]2O)[C@H]1O[C@@H]1O[C@H](CO)[C@@H](O)[C@H](O)[C@H]1O)C3 | inactive | inactive |  | 
19 | COc1cccc(OC)c1O | inactive | inactive |  | 
20 | CC(C)(c1ccc(O)cc1)c1ccc(O)cc1 | inactive | inactive |  | 
21 | CC(=O)Nc1ccc(C)cc1 | inactive | inactive |  | 
22 | CO[Si](C)(OC)OC | inactive | inactive |  | 
23 | Cc1ccccc1C(=O)Nc1ccc(C(=O)N2CCCC(N(C)C)c3ccccc32)cc1 (stereo unspecified) | inactive | inactive |  | 

Row | SMILES | Potency [1] | Potency [2] | viability change, negative = cytotoxic [1] | activity change, negative = cytotoxicity [2]
24 | C=CC(=O)CC | inactive | inactive |  | 
25 | Cc1c(N)c(=O)n(-c2ccccc2)n1C | inactive | inactive |  | 
26 | CN=C(NC#N)Nc1ccc(C2=NNC(=O)CC2C)cc1 (stereo unspecified) | inactive | inactive |  | 
27 | O=C1CCC(N2C(=O)c3ccccc3C2=O)C(=O)N1 (stereo unspecified) | inactive | inactive |  | 
28 | CC(C)c1nnc2ccc(-c3ocnc3-c3cc(F)ccc3F)cn12 | inactive | inactive |  | 
29 | CCN(CC)CCNC(=O)c1ccc(N)cc1 | inactive | inactive |  | 
30 | CC(C)C[C@H]1C(=O)N2CCC[C@H]2[C@]2(O)O[C@](NC(=O)[C@@H]3C=C4c5cccc6[nH]c(Br)c(c56)C[C@H]4N(C)C3)(C(C)C)C(=O)N12 | inactive | inactive |  | 
31 | O=S1(=O)CC(Cl)(Cl)C(Cl)(Cl)C1 | 15.4 µM (active) | 34.4 µM (active) |  | 
32 | O=C1c2ccccc2-c2ccccc21 | inactive | inactive |  | 
33 | C=C(C)C(=O)OCC[N+](C)(C)C | inactive | inactive |  | 
34 | CCN1CCc2nc(N)oc2CC1 | inactive | inactive |  | 
35 | CC(C)(COC(=O)c1ccccc1)COC(=O)c1ccccc1 | inactive | inactive |  | 
36 | CN1N=C(C(N)=O)CCC1=O | inactive | inactive |  | 
37 | CCCCCCC(C)(C)S | inactive | inactive |  | 
38 | C=CCCCCCCC=C | inactive | inactive |  | 
39 | CCCCCCC(C)O (stereo unspecified) | inactive | inactive |  | 
40 | O=C(Nc1cccc(C2=NCCN2)c1)Nc1cccc(C2=NCCN2)c1 |  |  | 0.0426% [at 18.9 µM] | 10.9% [at 18.9 µM]
41 | CS(=O)(=O)c1ccc([C@@H](O)[C@@H](CF)NC(=O)C(Cl)Cl)cc1 | inactive | inactive |  | 
42 | CC(=O)N1C[C@H](O)C[C@H]1C(=O)O | inactive | inactive |  | 
43 | O=C(O)c1ccc([N+](=O)[O-])cc1 | inactive | inactive |  | 
44 | OCCCCCCO | inactive | inactive |  | 
45 | Nc1cc([N+](=O)[O-])ccc1Cl | inactive | inactive |  | 
46 | O=C(O)[C@@H]1[C@H]2C[C@H]3c4[nH]c5ccccc5c4CCN3C[C@@H]2CC[C@@H]1O | inactive | inactive |  | 

Row | SMILES | Potency [1] | Potency [2] | viability change, negative = cytotoxic [1] | activity change, negative = cytotoxicity [2]
47 | CC(C)CCCC(C)CCCC(C)CCCCC(C)CCCC(C)CCCC(C)C (stereo unspecified) | inactive | inactive |  | 
48 | CCC(C)N (stereo unspecified) | inactive | inactive |  | 
49 | CC(=O)[C@H]1CC[C@H]2[C@@H]3C[C@H](C)C4=CC(=O)CC[C@]4(C)[C@H]3[C@@H](O)C[C@]12C | inactive | inactive |  | 
50 | C[Si](C)(C)O[Si](O)(O)O | inactive | inactive |  | 
51 | Cc1c(C(=O)O)c(O)cc2c1C(=O)c1c(O)c([C@@H]3O[C@H](CO)[C@@H](O)[C@H](O)[C@H]3O)c(O)c(O)c1C2=O | inactive | inactive |  | 
52 | C1CCOC1 | inactive | inactive |  | 
53 | Cc1ccccc1C=O | inactive | inactive |  | 
54 | Cc1oncc1C(=O)Nc1ccc(C(F)(F)F)cc1 | inactive | inactive |  | 
55 | CC(C)(C)c1ccccc1 | inactive | inactive |  | 
56 | Nc1ccc2cc(S(=O)(=O)O)ccc2c1 | inactive | inactive |  | 
57 | CC(C)[N+](C)(CCOC(=O)C1c2ccccc2Oc2ccccc21)C(C)C | inactive | inactive |  | 
58 | CO/N=C(\C(=O)O)c1csc(NC(=O)CCl)n1 | inactive | inactive |  | 
59 | CC(=O)CC/C=C(\C)CCC=C(C)C | inactive | inactive |  | 
60 | CC(C)Cc1nccs1 | inactive | inactive |  | 
61 | CC(C)OC(=O)CCCCC(=O)OC(C)C | inactive | inactive |  | 
62 | CNC(=S)N(C)C | inactive | inactive |  | 
63 | COc1ccc(-c2cc(=S)ss2)cc1 | inactive | inactive |  | 
64 | Nc1ccn([C@H]2CS[C@@H](CO)O2)c(=O)n1 | inactive | inactive |  | 
65 | CCCCCCCCSCc1cc(C)c(O)c(CSCCCCCCCC)c1 | inactive | inactive |  | 
66 | CCN(C(=O)N(CC)c1ccccc1)c1ccccc1 | inactive | inactive |  | 
67 | CN1CCC[C@@H]1Cc1c[nH]c2ccc(CCS(=O)(=O)c3ccccc3)cc12 | inactive | inactive |  | 
68 | Cc1ccc(C(C)(C)O)cc1 | inactive | inactive |  | 
69 | COc1ccc(/C(C)=C/C(=O)O)c(OC)c1 | inactive | inactive |  | 

Row | SMILES | Potency [1] | Potency [2] | viability change, negative = cytotoxic [1] | activity change, negative = cytotoxicity [2]
70 | NS(=O)(=O)Cc1noc2ccccc12 | inactive | inactive |  | 
71 | Cc1cc(SC2=C(O)C[C@@](CCc3ccc(N)cc3)(C(C)C)OC2=O)c(C(C)(C)C)cc1CO | inactive | inactive |  | 
72 | O=NO | inactive | inactive |  | 
73 | CC(=O)CCC(=O)O | inactive | inactive |  | 
74 | c1ccc2c(c1)c1cccc3ccc4cccc2c4c31 | inactive | inactive |  | 
75 | CC(=O)OCC(=O)[C@@]1(O)[C@H](OC(C)=O)C[C@H]2[C@@H]3CCC4=CC(=O)C=C[C@]4(C)[C@@]3(F)[C@@H](O)C[C@@]21C | inactive | inactive |  | 
76 | CCOC(=O)c1ccc(O)c(O)c1 | inactive | inactive |  | 
77 | O=C=Nc1cccc(C(F)(F)F)c1 | inactive | inactive |  | 
78 | Cc1cc(O)c2c(c1)C(=O)c1cc(O)cc(O)c1C2=O | inactive | inactive |  | 
79 | Cl/C(=C\n1cncn1)c1ccc(Cl)cc1Cl | inactive | inactive |  | 
80 | O=C1C=CCCC1 | inactive | inactive |  | 
81 | O=S(=O)(O)CCCN1CCOCC1 | inactive | inactive |  | 
82 | CC(=O)[O][Al][O]C(C)=O | inactive | inactive |  | 
83 | O=C1c2ccccc2C(=O)C1c1ccc2cc(S(=O)(=O)O)cc(S(=O)(=O)O)c2n1 | inactive | inactive |  | 
84 | CCCCOCCOCCOCc1cc2c(cc1CCC)OCO2 | inactive | inactive |  | 
85 | CCC(Cc1c(I)cc(I)c(N)c1I)C(=O)O (stereo unspecified) | inactive | inactive |  | 
86 | CC(C)(C)NCC(O)COc1cccc2c1C[C@H](O)[C@H](O)C2 (stereo partly specified) | inactive | inactive |  | 
87 | O=c1[nH]c(=O)c2cn[nH]c2[nH]1 | inactive | inactive |  | 
88 | CCN(CC)C(=O)c1cccc(C)c1 | inactive | inactive |  | 
89 | O=C(C1CCCCC1)N1CC(=O)N2CCc3ccccc3C2C1 (stereo unspecified) | inactive | inactive |  | 
90 | FC(F)(F)c1cccc(Cl)c1 | inactive | inactive |  | 
91 | CCCCC(CC)COCCCN (stereo unspecified) | inactive | inactive |  | 
92 | C[N+]1([O-])CCOCC1 | inactive | inactive |  | 

Row | SMILES | Potency [1] | Potency [2] | viability change, negative = cytotoxic [1] | activity change, negative = cytotoxicity [2]
93 | CCCCCCCC/C=C\CCCCCCCCCCCC(=O)O | inactive | inactive |  | 
94 | Cc1cc(OCCOCC[N+](C)(C)Cc2ccccc2)ccc1C(C)(C)CC(C)(C)C | 54.2 µM (active) and 29.8 µM (active) | 60.8 µM (active) and 26.6 µM (active) |  | 
95 | Cc1cc2nc(N)sc2cc1C | inactive | inactive |  | 
96 | CC(=O)OC(C)C[N+](C)(C)C (stereo unspecified) | inactive | inactive |  | 
97 | CCCCNC(=O)NS(=O)(=O)c1ccc(N)cc1 | inactive | inactive |  | 
98 | CCO[Si](OCC)(OCC)c1ccccc1 | inactive | inactive |  | 
99 | Oc1cccc2c(O)cccc12 | inactive | inactive |  | 
100 | CCC1(C)C(=O)N(Cl)C(=O)N1Cl (stereo unspecified) | inactive | inactive |  | 
101 | CN(C)C(=S)SC(=S)N(C)C | 62.7 µM (active) and 3.2 µM (active) | inactive |  | 
102 | CC(C)CCCCCCCOC(=O)CCCCC(=O)OCCCCCCCC(C)C | inactive | inactive |  | 
103 | CCC(C)(C)c1cc(O)c(C(C)(C)CC)cc1O | inactive | inactive |  | 
104 | C/C=C/C(=O)N(CC)c1ccccc1C | inactive | inactive |  | 
105 | Cc1ccc(C)o1 | inactive | inactive |  | 
106 | CCOCCn1c(N2CCCN(C)CC2)nc2ccccc21 | inactive | inactive |  | 
107 | CC1(C)C2=CCCC(C)(C)[C@]23CC[C@H]1C3 | inactive | inactive |  | 
108 | CC(C)=CC(=O)O | inactive | inactive |  | 
109 | CC(C)COC(=O)C(C)C | inactive | inactive |  | 
110 | CCOC(=O)Nc1ccc(NCc2ccc(F)cc2)nc1N | inactive | inactive |  | 
111 | O=C(CCCCCCCCc1cccnc1)N1CCC(C=C(c2ccccc2)c2ccccc2)CC1 | inactive | inactive |  | 
112 | CCCCc1ccc2cccc(S(=O)(=O)O)c2c1 | inactive | inactive |  | 
113 | CN(C)CCOCCN(C)CCO | inactive | inactive |  | 
